Bioassay records: PubChem BioAssay, National Center for Advancing Translational Sciences (NCATS)
HT1080 IDH1KD tx: toxicity to HT-1080 IDH1 knockdown cells (counter line); HT-1080 IDH1 knockdown viability, ATP luminescence, 48 h; Potency, µM (titrated, usually from 46.1 µM), for the others: at the top dose activity, negative = toxicity, actives largely listed as cytotoxic; 360,000 compounds, 2% hits; AID 686971;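 further: potency means the concentration at half of the fitted maximal effect; 0% = DMSO wells and -100% = cell-free medium wells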
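After a 2 h attachment period, IDH1KD HT-1080 cells took pin-transferred compound for 48 h at 37 °C; ATP-based luminescence after 10 min room-temperature reagent incubation reported viability.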
TDP1 cell CPT: DT40-hTDP1 cell growth loss with CPT. Potency, µM (doses to about 46.2 µM), for the others: top-dose activity change, negative = growth inhibition, most hits filed as inhibitors. AID 686979. 420,000 compounds, 12% hits. chicken DT40 Tdp1-/-;hTDP1 cells + 20 nM CPT, ATP luminescence, 48 h; further: potency means the concentration at half of the fitted maximal effect; nearly all actives have a fitted effect of over 55% in size
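Chicken DT40 Tdp1-/- cells stably complemented with human TDP1 were seeded at 400 cells/well in medium containing 20 nM camptothecin, exposed to pin-transferred compounds, and grown at 37 °C for at least 48 hr. Viability was read as ATP luminescence.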
HT1080-NT tox: kills 2HG-producing HT-1080-NT fibrosarcoma cells; HT-1080-NT fibrosarcoma viability, CellTiter-Glo ATP luminescence, 48 h; Potency, µM (doses to about 46.1 µM), for inactives: at the highest dose activity, negative = less viability, usual class: cytotoxic; 360,000 compounds, 1.6% hits; AID 686970;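 further: NT is the 2HG producing partner of a matched IDH1 knockdown line; potency means the concentration at half of the fitted maximal effect; 0% = DMSO-treated cells and -100% = media-only wells without cells; nearly all actives have a fitted effect of over 55% in size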
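Fibrosarcoma NT cells, 750 per well in 5% FBS RPMI, were exposed to compound for 48 hours. Viability: CellTiter-Glo luminescence.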
IL-1B inflam inh: inhibitors of inflammasome signaling (IL-1 beta secretion); THP-1 LPS/ATP IL-1B secretion, AlphaLISA, 16 h; hits give low values; activity change, % at 57.5 µM; 360,000 compounds, 4.7% hits; AID 743279; in the data active means activity change below about -50%; inconclusive means mostly about -30% to -49%
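THP-1 cells pretreated 1 hr with compounds (up to 57.5 uM final), then stimulated with LPS (250 ng/mL final) plus ATP (1.25 mM final); secreted IL-1B measured by AlphaLISA after 16 hr, decreased signal indicating inhibition.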
DT40 TDP1 no CPT: qHTS for Inhibitors of human tyrosyl-DNA phosphodiesterase 1 (TDP1): qHTS in cells in absence of CPT; DT40 Tdp1-/- hTDP1 cells, no CPT, ATP luminescence, 48 h; Potency, µM (top dose mostly 46.2 µM), inactives show top-dose activity change, negative = growth inhibition, most hits filed as inhibitors; 420,000 compounds, 15% hits; further: potency means the concentration at half of the fitted maximal effect; nearly all actives have a fitted effect of over 55% in size
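No-CPT arm: Tdp1-/-;hTDP1 DT40 cells (400/well) plus compounds, incubated ≥48 hr at 37 °C. Readout CellTiter-Glo luminescence.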
Numbers without * were called inactive; i = inactive; ? = inconclusive; · = no result given; ! = not active in a repeat; [ ] = dose if it differs, or a comment. Compounds with a hit are over-represented: about 19% of the library has one in this group of screens. Unless noted, the call rests on the fitted dose curve; in most records, active means well fitted curve in the direction sought with a large enough effect; inconclusive means small, poorly fitted or top-dose-only effect, or another doubt; inactive means no such curve, though single readings can be large; an effect the other way counts as inactive or inconclusive. Unless noted, on the % scale 0 is the no-effect control and ±100 the full control effect.

SMILES	HT1080 IDH1KD tx	TDP1 cell CPT	HT1080-NT tox	IL-1B inflam inh	DT40 TDP1 no CPT
CCc1nc2c(OCC(=O)c3ccc(Cl)cc3Cl)cccn2c1N(C=O)Cc1ccc(OC)cc1	?	23.1µM*	-28.2%	1.4	18.4µM*
CN1CCN(C(=O)C2CCCN(S(=O)(=O)c3ccccc3)C2)CC1 (centres undefined)	3.2%	-2.8%	15.3%	0.0	0.0%
COc1ccc(NC(=O)CCNC(=O)c2ccccc2Cl)cc1OC	16.6%	-4.5%	10.1%	0.3	6.5%
COc1ccc(C)cc1NC(=O)Nc1cccc(OCc2cc(=O)n3ccc(C)cc3n2)c1	·	9.2µM*	·	·	9.2µM*
COc1ccc(N2CCN(Cc3cc(=O)oc4cc5c(cc34)CCCC5)CC2)cc1	6.8%	20.6µM*	-18.0%	-0.1	13µM*
O=C(C[C@H]1C/C=C\C[C@@H](Cc2ccc(F)cc2)C(=O)O[C@H](c2ccccc2)CNC1=O)NCCO	1.8%	?	-1.7%	-1.5	?
Cc1ccc(CNc2nc(CN3CCN(C=O)CC3)nc3ccccc23)o1	·	-10.1%[9.04 µM]	·	·	-27.6%
Cc1ccc(C2=Nc3ccccc3SC(c3cccc([N+](=O)[O-])c3)C2)cc1 (centres undefined)	6.6%	?	8.0%	-16.8	16.4µM*
COc1cc(/C=N/N=C(N)N)ccc1OCc1ccc(Cl)cc1	?	6.51µM*	?	-94.1*	5.8µM*
Cc1ccccc1C(=O)N1CCN(c2ccc(NC(=S)NC(=O)c3cccs3)cc2)CC1	-9.7%	23.1µM*	?	?	23.1µM*
O=C(Cn1ncc2c1-c1ccccc1OC2)N1CCN(c2ccccc2F)CC1	·	?	·	·	18.4µM*
CN(C)CCCNc1nc2sc3c(c2c(=O)n1CCc1ccccc1)CCCCC3	?	?	?	·	16.4µM*
Nc1nonc1-n1nnc(C(=O)N/N=C/c2ccoc2)c1CSc1ccc(Cl)cc1	-6.3%	-9.5%	-12.5%	-1.8	-22.1%
COc1ccc(CCN(C(=O)c2ccco2)C(C(=O)NC2CCCC2)c2ccncc2)cc1OC (centres undefined)	-2.3%	-14.3%	-1.7%	-14.5	-18.4%
Cn1cc(Cc2ccccc2)c(=O)c(Cc2ccccc2)c1	11.5%	-20.6%	8.0%	-6.9	-1.2%
Cn1cc(CN(C(=O)Nc2ccccc2)C2CCCCC2)c2ccccc21	·	6.51µM*	·	·	8.2µM*
N=C1C(c2ccccc2)=C(O)CN1CCO	2.5%	-20.7%	1.4%	11.1	8.3%
CNc1oc(/C=C/c2ccccc2)nc1C#N	7.9%	-24.1%	7.2%	-5.1	-21.7%
CCOC(=O)C1=C[C@@H](C(C)(C)C)N(S(=O)(=O)c2ccc(C)cc2)[C@H]1c1ccc(C#N)cc1	-2.5%	?	0.4%	33.4	-74.8%
CN(Cc1ccccc1)Cc1c[nH]c2ccccc12	-0.2%	5.8µM*	-8.3%	?	20.6µM*
Cc1ccc(C(=O)N2CCN(c3ccc(NC(=O)c4ccc5c(c4)OCCO5)cc3)CC2)cc1	-13.2%	16.4µM*	-3.6%	·	?
COc1ccc(-c2cccc(NS(=O)(=O)c3ccc([N+](=O)[O-])cc3)c2)nn1	5.8%	?	4.7%	10.3	?
C[C@@H](CN=[N+]=[N-])CN1CC[C@H](C(C)(C)C)CCC1=O	10.3%	11.2µM*!	16.6%	3.9	12.6µM*!
COc1ccc(-c2ccc(NS(=O)(=O)c3cccc(C)c3)cc2)nn1	·	?	·	·	29.1µM*
C=C(C)CCC(C)N1CCC(n2nccc2NC(=O)CCOc2ccccc2)CC1 (centres undefined)	-6.2%	-25.4%	2.6%	i	-16.7%
SMILES	HT1080 IDH1KD tx	TDP1 cell CPT	HT1080-NT tox	IL-1B inflam inh	DT40 TDP1 no CPT
COc1ccccc1CNC(=O)c1csc(Cc2ccc(Cl)cc2)n1	-13.3%	?	-16.2%	-11.0	?
CC(=O)N1CCCc2cc(S(=O)(=O)N3CCN(c4ccccc4F)CC3)ccc21	·	20.6µM*	·	·	20.6µM*
Nc1ccc2c(c1)C(=O)N(c1ccc3ccccc3c1)C2=O	·	1.5%	·	·	-18.4%
Cc1c(NC(=O)COC(=O)CCC(=O)c2ccc(Cl)cc2)c(=O)n(-c2ccccc2)n1C	0.0%	?	1.6%	20.8	?
O=C(Nc1cccc(C(=O)OCc2cc(=O)n3nc(C4CC4)sc3n2)c1)c1ccc(F)cc1	·	16.7%	·	·	0.1%
COc1ccccc1NC(=O)N(CCN(C)C)Cc1cc2cc(C)ccc2[nH]c1=O	-3.4%	?	-2.5%	?	?
CCOC(CCNC(=O)c1cc2c(=O)[nH]c3ccccc3c2s1)OCC	19.4%	?	6.2%	-12.1	?
COc1ccc(NC(=O)N2CCC3(CC2)CCN(S(C)(=O)=O)CC3)cc1	·	14.1%	·	·	-7.2%
O=C(Nc1ccccc1Cc1ccccc1)c1ccccc1NS(=O)(=O)c1ccc(Cl)s1	?	4.61µM*	16.4µM*	-25.6	3.66µM*
O=C1COc2ccc(C(=O)c3ccccc3C(=O)NCc3ccco3)cc2N1	-7.6%	-24.9%	0.2%	204.7	-23.4%
CCCCn1cnc2c(=O)[nH]c(N)nc21	·	-5.3%	·	·	-22.9%
COc1cccc(/C=N/NC(=O)C(C)n2nc(C)c([N+](=O)[O-])c2C)c1O (centres undefined)	?	0.92µM*	-26.7%	36.5	1.03µM*
CCSc1nc2c(c(=O)[nH]1)C(C(C)C)C(C#N)=C(N)O2 (centres undefined)	5.9%	?	8.2%	24.5	-11.3%
C/C(=N\NC(=O)CO/N=C(\C)c1cccs1)c1ccc(N)cc1	-0.1%	-4.1%	1.2%	19.2	-3.3%
N#Cc1ccc(-c2cccs2)nc1SCc1cccnc1	?	0.517µM*	?	92.8	0.411µM*
Cc1c(C(=O)OC2CCCCCC2)[nH]c2c1C(=O)CC(c1ccccc1)C2 (centres undefined)	·	3.26µM*	·	·	3.66µM*
Cc1ccccc1OCC1Cn2c(nc3c2c(=O)[nH]c(=O)n3C)O1 (centres undefined)	-15.7%	?	-13.2%	28.8	?
NC(c1csc(Nc2nncc3ccccc23)n1)C1CCCCC1 (centres undefined)	23.1µM*	5.8µM*	20.6µM*	-78.5*	5.8µM*
CCc1cc(C(=O)NCC2Cc3cc(-c4ccccc4C(C)=O)ccc3O2)no1 (centres undefined)	·	-9.9%[9.04 µM]	·	·	?
CCc1ccc(S(=O)(=O)c2nnn3c2nc(NCCC(C)C)c2cc(Cl)ccc23)cc1	·	?	·	·	20.6µM*
CN=c1scc(-c2ccco2)n1/N=C/c1ccc(O)c(O)c1	-4.8%	4.61µM*	-37.3%	47.1	9.2µM*
